Assay [1] deals with Lysosomal acid glucosylceramidase (Homo sapiens) (UniProt P04062). In words: Glucocerebrosidase-p2 (AID 348; in the data active = potency below about 10 µM; also: potency is read from the fitted curve at half-maximal effect). As to conditions: purified GBA, blue fluorogenic substrate, 40 min. The gist of the method: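 Normal human glucocerebrosidase (0.2 nM) with blue fluorogenic substrate (80 uM final) in citrate/phosphate pH 5.9 with 10mM sodium taurocholate, 0.01% tween-20; 40 min RT, NaOH/glycine stop; fluorescence Ex 365/Em 440; AC50 from a titration from 0.6 nM upwards.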
Chain of Lysosomal acid glucosylceramidase (Homo sapiens) (P04062 whole entry, looked up): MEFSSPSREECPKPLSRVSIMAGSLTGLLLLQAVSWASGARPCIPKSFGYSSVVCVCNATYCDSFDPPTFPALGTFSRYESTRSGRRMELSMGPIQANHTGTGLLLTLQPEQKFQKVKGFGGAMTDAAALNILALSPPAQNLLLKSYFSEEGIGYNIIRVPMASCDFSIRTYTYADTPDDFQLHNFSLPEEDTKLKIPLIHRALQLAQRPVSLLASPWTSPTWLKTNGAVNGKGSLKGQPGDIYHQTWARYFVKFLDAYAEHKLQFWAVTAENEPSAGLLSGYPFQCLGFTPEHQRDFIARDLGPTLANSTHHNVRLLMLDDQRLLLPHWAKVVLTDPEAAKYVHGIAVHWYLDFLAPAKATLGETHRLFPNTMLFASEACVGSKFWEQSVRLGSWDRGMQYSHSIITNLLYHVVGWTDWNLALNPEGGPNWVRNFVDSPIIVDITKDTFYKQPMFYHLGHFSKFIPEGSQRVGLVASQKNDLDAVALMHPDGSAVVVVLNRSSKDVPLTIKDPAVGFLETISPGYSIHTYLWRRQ

The nature of assay [2]: AP1 Signaling Pathway (AID 357; active = well fitted curve in either direction with a large enough effect, not every such curve was filed as active; also: % is scaled to controls: 0 for no effect and ±100 for the full control effect). Conditions: ME-180 AP-1-bla reporter, EGF-induced, beta-lactamase ratio, 5 h; at 7.69 µM (top of the series) unless noted. The gist of the method:
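ME-180 cells with beta-lactamase reporter under AP-1 response element, stimulated with EC50 EGF; compounds tested in titration series, 5 h at 37 °C. CCF4 substrate added 2.5 h at room temperature; 460/530 nm emission ratio gave %activity and AC50.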

Assay [3] concerns the target Cytochrome P450 1A2 (Homo sapiens) (UniProt P05177). Briefly: p450-cyp1a2 (AID 410; calls by dose curve; also: potency is read from the fitted curve at half-maximal effect). Conditions: recombinant CYP1A2, luciferin-ME demethylation, luminescence; series mostly up to 57 µM. The gist of the method:
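20nM CYP1A2, 100uM Luciferin-ME (=Km), 100mM KPO4; cpd 10 min RT; +NADPH regen, 60 min RT; stop/detect 20 min; luminescence. Normalized to furafylline 57 uM = full inhibition.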

Assay [4] in a line: NFAT Signaling Pathway (AID 444; active = well fitted curve in either direction with a large enough effect, not every such curve was filed as active;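 also: carbachol stimulus at about its EC50 of 1 µM final; % is scaled to controls: 0 for no effect and ±100 for the full control effect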). As to conditions: Jurkat NFAT-bla M1, carbachol, beta-lactamase ratio, 5 h; at 7.69 µM (top of the series) unless noted. The essentials: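 Jurkat cells carrying an NFAT-driven β-lactamase reporter and co-transfected muscarinic M1 receptor were treated with compound plus carbachol (1 uM final, an EC50 level) for 5 h at 37 °C. CCF4 loading followed for 1 h at RT; 460/530 nm ratio gave %activity.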

A short description of assay [5]: Stat Signaling Pathway (AID 446; active = well fitted curve in either direction with a large enough effect, not every such curve was filed as active;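 also: ME-180 cervical cancer cells given 40 pM IL-6 alongside compound; SIE-controlled beta-lactamase reporter measured as 460/530 nm FRET emission ratio; % is scaled to controls: 0 for no effect and ±100 for the full control effect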). Conditions: ME-180 (cervical carcinoma) SIE beta-lactamase reporter, IL-6 stimulated, 5 h; at 7.69 µM (top of the series) unless noted. The gist of the method:
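Overnight-plated ME-180 cells bearing a STAT Inducible Element beta-lactamase reporter; 5 h co-exposure to compound and 40 pM IL-6; values normalized to 300 pM IL-6 and 125 nM JAK inhibitor controls.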

Assay [6] concerns the target Glucocorticoid receptor (Homo sapiens) (UniProt P04150). Briefly: GR-EFC Redistribution (AID 451; calls by dose curve; also: potency is read from the fitted curve at half-maximal effect). As to conditions: CHO-K1 GR-EFC translocation, beta-gal luminescence, 2 h. The gist of the method: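 CHO-K1 cells stably expressing nuclear-localized β-gal enzyme acceptor and GR fused C-terminally to the enzyme donor fragment; ligand-driven nuclear translocation restores β-gal by complementation. Compounds titrated up to 46 uM final, 2 h at 37 °C; luminescence read.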

The target of assay [7] is Mitogen-activated protein kinase 10 (Mus musculus) (UniProt Q61831). In words: JNK3 AlphaScreen Assay (AID 530; active = well fitted curve in either direction with a large enough effect, not every such curve was filed as active;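 also: kinase came from lysate of stimulated human HepG2 cells; % is scaled to controls: 0 for no effect and ±100 for the full control effect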). Conditions: JNK3 lysate, c-Jun phosphorylation; series mostly up to 57.1 µM. The gist of the method: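 Biotinylated GST-cJun(1-79) served as substrate for JNK3 in HepG2 lysates stimulated with IL-1beta and TNF-alpha. ATP was 10 uM final, pH 7.6. Ser73 phosphorylation was quantified by AlphaScreen (680 nm excitation).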

Assay [8] concerns the target Cytochrome P450 3A4 (Homo sapiens) (UniProt P08684). Briefly: qHTS Assay for Activators of Cytochrome P450 3A4 (AID 885). Also: nearly all actives have a fitted effect of over 65% in size. Conditions: recombinant CYP3A4, Luciferin-PPXE luminescence, 60 min; series mostly up to 57.1 µM. The gist of the method:
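Using 20nM recombinant human CYP3A4 in potassium phosphate (200mM), substrate Luciferin-PPXE at 25uM, luminescent luciferin detection followed a 60-min RT NADPH reaction; data scaled to 57 uM ketoconazole.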
(In general: qHTS replaces the single test concentration by a dilution series.)

The nature of assay [9]: Confirmation and Secondary Assay for Modulators of Hemoglobin Beta Chain Splicing at IVS2 654 locus (AID 910). Also: % of control where 0% means no effect. As to conditions: HeLa EGFP-654 splicing reporter, GFP fluorescence, 48 h; series mostly up to 38.3 µM. The gist of the method: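 HeLa cells stably carrying EGFP interrupted by mutant beta-globin IVS2-654 intron (CMV-driven) were treated with compound for 2 days at 37C; corrected splicing was scored as total peak GFP intensity per well (488 nm excitation, 500-520 nm emission).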

The nature of assay [10]: Confirmation and Secondary Assay for Modulators of Hemoglobin Beta Chain Splicing at IVS2 705 locus (AID 930).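 Also: HeLa cells stably expressing the EGFP-705 splicing reporter; GFP fluorescence per well restored by corrected splicing of the IVS2-705 intron in EGFP; % of control where 0% means no effect.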 Conditions: HeLa EGFP-705 splicing reporter, GFP fluorescence, 48 h; series mostly up to 38.3 µM. The essentials: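 Read-out: total peak GFP fluorescence per well (488 nm excitation, 500-520 nm emission) by laser-scanning cytometry. Cells: HeLa EGFP-705 splicing reporter, 2 days compound exposure in Optimem/2% FCS.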

Assay [11] is described as follows: qHTS Assay for Lipid Storage Modulators (AID 1519; calls by dose curve). As to conditions: Drosophila S3 cells, BODIPY lipid droplet/cell ratio, laser cytometry, cells loaded with oleic acid; for activity change, negative = inhibition: at 57.5 µM (top of the series). The essentials:
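Cells seeded at 5,000 per well were treated with compounds over a concentration series and loaded with oleic acid (400 uM, as added). Lipid droplet fluorescence (488 nm excitation, 500-530 nm channel) was read by laser-scanning cytometry and normalized to 20 uM Triacsin C.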

Assay [12] can be described thus: Counterscreen qHTS for small molecule stabilizers of the endoplasmic reticulum resident proteome: GLuc-NoTag assay (AID 1508627).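 Also: 0% = thapsigargin alone and -100% = DMSO vehicle control.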 Conditions: Gaussia luciferase NoTag secretion counterscreen, luminescence, thapsigargin 100 nM for final 4 h; series mostly up to 76.4 µM. The gist of the method:
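Secreted GLuc lacking the SERCaMP modification is measured in SH-SY5Y cells exposed to compound for 19 h and then to thapsigargin (100 nM, 4 h) to deplete ER calcium; hits retested at 11 concentrations, up to 76.6 uM.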

Assay [13] in a line: Confirmatory qHTS for small molecule stabilizers of the endoplasmic reticulum resident proteome: Secreted ER Calcium Modulated Protein (SERCaMP) assay (AID 1508628). Also: nearly all actives have a fitted effect of over 40% in size. Also: potency is read from the fitted curve at half-maximal effect. Conditions: SERCaMP secreted luciferase ER calcium/proteostasis reporter; series mostly up to 76.3 µM. The essentials:
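GLuc-SERCaMP-expressing SH-SY5Y cells, pretreated 16 h with compound, are challenged with thapsigargin to empty ER calcium stores; after 4 h, coelenterazine is added directly to the medium and luminescence is imaged.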

The target in assay [14] is Glucocorticoid receptor (Homo sapiens) (UniProt P04150). In words: GR-GFP Redistribution (AID 450;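 active = compounds whose dose series gives a full or clear partial fitted curve of increased nuclear translocation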; also: potency is read from the fitted curve at half-maximal effect). As to conditions: U2OS GR-GFP nuclear translocation, laser cytometry, 2 h.
Chain of Glucocorticoid receptor (Homo sapiens) (P04150 whole entry, looked up, the tested form may be a part): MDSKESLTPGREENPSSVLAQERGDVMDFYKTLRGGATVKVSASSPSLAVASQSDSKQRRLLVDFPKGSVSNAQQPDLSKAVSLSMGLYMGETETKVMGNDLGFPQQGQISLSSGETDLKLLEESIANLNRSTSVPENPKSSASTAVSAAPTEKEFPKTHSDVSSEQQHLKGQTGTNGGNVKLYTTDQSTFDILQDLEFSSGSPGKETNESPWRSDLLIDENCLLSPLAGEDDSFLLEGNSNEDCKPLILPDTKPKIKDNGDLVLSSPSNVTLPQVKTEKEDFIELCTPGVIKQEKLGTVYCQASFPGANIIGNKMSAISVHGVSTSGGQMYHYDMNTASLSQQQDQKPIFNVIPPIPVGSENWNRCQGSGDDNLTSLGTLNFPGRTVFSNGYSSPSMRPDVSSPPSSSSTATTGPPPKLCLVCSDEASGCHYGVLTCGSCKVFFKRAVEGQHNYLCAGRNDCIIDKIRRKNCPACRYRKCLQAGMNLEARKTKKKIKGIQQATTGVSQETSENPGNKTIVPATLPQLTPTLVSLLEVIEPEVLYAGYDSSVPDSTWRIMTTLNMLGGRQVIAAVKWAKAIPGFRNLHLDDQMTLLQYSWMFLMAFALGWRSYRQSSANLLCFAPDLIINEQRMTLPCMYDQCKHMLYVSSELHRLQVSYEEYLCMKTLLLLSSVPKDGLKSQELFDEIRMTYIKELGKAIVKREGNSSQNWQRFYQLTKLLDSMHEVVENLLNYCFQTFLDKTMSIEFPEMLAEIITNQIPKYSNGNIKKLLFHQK
Assay [15] addresses Cytochrome P450 2C9 (Homo sapiens) (UniProt P11712). Briefly: qHTS Assay for Inhibitors and Substrates of Cytochrome P450 2C9 (AID 883). Also: % is scaled to controls: 0 for no effect and ±100 for the full control effect; nearly all actives have a fitted effect of over 60% in size. As to conditions: recombinant CYP2C9, luciferin-H luminescence, 60 min; series mostly up to 57.1 µM. The essentials: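 Human CYP2C9 (10nM) hydroxylated Luciferin-H (100uM, at its KM) to luciferin in 25mM KPO4. Compound was preincubated 10 min at 37C, then NADPH regeneration started a 60 min reaction at 37C. Luminescence was read after detection reagent, normalized to 57uM sulphaphenazole.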

In assay [16] the target is Cytochrome P450 3A4 (Homo sapiens) (UniProt P08684). In words: qHTS Assay for Inhibitors and Substrates of Cytochrome P450 3A4 (AID 884). Also: potency is read from the fitted curve at half-maximal effect; nearly all actives have a fitted effect of over 50% in size. As to conditions: recombinant CYP3A4, Luciferin-PPXE luminescence; series mostly up to 57.1 µM. The gist of the method:
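Luminescent readout of luciferin produced by CYP3A4 (20 nM) dealkylation of Luciferin-PPXE, 25 uM (its KM). NADPH-driven reaction ran 60 min at RT after 10 min compound preincubation; data scaled to 57 uM ketoconazole as 100% inhibition.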

Assay [17] concerns the target Cytochrome P450 2D6 (Homo sapiens) (UniProt P10635). In words: qHTS Assay for Inhibitors and Substrates of Cytochrome P450 2D6 (AID 891). Also: potency is read from the fitted curve at half-maximal effect; nearly all actives have a fitted effect of over 60% in size. As to conditions: recombinant CYP2D6, luciferin-ME EGE luminescence; series mostly up to 57.1 µM. The essentials: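 Luminescent read-out of luciferin formed by 5 nM human CYP2D6 demethylating 30 uM Luciferin-ME EGE (Km level) over 60 min at room temperature after NADPH regeneration addition. Data normalized to full inhibition by 1.43 uM quinidine.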

Assay [18] has as its target Ubiquitin carboxyl-terminal hydrolase 1 (Homo sapiens) (UniProt O94782). In words: Inhibitors of USP1/UAF1: Pilot qHTS (AID 504865).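 Also: rhodamine fluorescence freed from ubiquitin-rhodamine substrate followed over time; top concentration of the series differs between compounds; % is scaled to controls: 0 for no effect and ±100 for the full control effect; nearly all actives have a fitted effect of over 35% in size.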 As to conditions: purified USP1/UAF1, Ub-rhodamine cleavage fluorescence; series mostly up to 54.9 µM. The essentials: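 Kinetic fluorescence assay: 1nM USP1/UAF1, 15 min compound preincubation, then 150nM Ub-Rho; 480/540 nm.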
Assay [19] is described as follows: Cell Viability qHTS for small molecule stabilizers of the endoplasmic reticulum resident proteome (AID 1508629). Conditions: cell viability counter-screen, 100 nM thapsigargin for final 4 h.
The mark [20] stands for this setting: measured here: cell count channel max response.
The mark [21] stands for this setting: measured here: lipid channel max response.

Results filed as inconclusive are left out. The source made the active and inactive calls. Unless noted, calls follow the shape of the dose curve; as a rule, active = well fitted curve in the direction sought with a large enough effect; inconclusive = small, poorly fitted or top-dose-only effect, or another doubt; inactive = no such curve, though single readings can be large; an effect the other way counts as inactive or inconclusive. Some results are limits rather than exact numbers.

Chain of Cytochrome P450 3A4 (Homo sapiens) (P08684 whole entry, looked up): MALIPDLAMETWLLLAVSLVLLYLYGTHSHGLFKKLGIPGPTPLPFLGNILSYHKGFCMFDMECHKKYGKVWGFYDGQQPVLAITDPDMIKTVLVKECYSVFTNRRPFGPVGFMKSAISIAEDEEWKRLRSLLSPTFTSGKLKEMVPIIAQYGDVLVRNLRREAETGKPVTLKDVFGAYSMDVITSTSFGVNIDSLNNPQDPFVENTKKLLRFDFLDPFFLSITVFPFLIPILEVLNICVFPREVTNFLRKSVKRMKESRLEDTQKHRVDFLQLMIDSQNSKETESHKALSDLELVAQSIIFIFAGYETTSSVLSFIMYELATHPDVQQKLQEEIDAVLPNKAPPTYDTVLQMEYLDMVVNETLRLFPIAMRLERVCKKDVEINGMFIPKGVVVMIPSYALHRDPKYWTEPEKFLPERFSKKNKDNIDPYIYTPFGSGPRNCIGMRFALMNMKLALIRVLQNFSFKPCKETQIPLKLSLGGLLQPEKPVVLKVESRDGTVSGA
Chain of Cytochrome P450 1A2 (Homo sapiens) (P05177 whole entry, looked up): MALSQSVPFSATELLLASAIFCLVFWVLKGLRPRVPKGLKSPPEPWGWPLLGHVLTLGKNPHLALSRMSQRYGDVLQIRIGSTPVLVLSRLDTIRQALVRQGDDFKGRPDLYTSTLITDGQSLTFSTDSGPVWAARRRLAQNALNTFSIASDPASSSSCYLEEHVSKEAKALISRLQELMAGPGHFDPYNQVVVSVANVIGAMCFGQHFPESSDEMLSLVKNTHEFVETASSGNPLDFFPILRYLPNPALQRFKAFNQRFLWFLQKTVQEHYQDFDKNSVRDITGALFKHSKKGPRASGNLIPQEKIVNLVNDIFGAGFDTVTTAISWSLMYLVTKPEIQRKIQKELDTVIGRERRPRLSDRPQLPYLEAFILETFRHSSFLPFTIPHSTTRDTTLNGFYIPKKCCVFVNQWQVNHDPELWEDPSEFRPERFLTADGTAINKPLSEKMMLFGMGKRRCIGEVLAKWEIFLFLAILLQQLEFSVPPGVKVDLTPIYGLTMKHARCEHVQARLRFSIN
Chain of Cytochrome P450 2D6 (Homo sapiens) (P10635 whole entry, looked up): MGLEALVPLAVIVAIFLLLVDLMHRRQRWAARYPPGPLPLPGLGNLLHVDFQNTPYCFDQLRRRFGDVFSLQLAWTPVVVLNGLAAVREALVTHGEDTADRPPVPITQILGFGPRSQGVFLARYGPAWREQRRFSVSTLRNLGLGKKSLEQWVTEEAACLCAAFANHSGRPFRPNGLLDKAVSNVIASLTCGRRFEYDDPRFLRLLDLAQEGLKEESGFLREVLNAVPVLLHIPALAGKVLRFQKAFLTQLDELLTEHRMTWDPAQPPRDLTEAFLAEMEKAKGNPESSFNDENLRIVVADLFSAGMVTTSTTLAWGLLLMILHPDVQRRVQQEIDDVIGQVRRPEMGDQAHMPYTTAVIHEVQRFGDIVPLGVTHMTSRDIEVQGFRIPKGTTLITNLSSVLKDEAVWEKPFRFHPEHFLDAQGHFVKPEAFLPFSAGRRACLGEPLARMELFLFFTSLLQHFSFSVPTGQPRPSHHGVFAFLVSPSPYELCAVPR
Chain of Cytochrome P450 2C9 (Homo sapiens) (P11712 whole entry, looked up): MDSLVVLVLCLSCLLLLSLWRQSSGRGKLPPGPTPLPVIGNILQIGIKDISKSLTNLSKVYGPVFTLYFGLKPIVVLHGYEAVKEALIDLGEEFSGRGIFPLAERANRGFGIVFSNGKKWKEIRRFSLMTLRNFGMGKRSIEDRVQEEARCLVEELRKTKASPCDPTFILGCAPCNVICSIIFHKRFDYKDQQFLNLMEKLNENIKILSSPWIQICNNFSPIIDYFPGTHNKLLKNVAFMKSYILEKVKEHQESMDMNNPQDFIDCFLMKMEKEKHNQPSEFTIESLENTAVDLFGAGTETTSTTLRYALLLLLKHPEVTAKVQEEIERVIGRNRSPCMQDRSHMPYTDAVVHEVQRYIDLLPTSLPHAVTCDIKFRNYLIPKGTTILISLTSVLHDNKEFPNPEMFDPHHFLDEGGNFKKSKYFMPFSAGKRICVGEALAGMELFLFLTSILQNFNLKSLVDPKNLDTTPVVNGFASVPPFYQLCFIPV
Chain of Ubiquitin carboxyl-terminal hydrolase 1 (Homo sapiens) (O94782 whole entry, looked up): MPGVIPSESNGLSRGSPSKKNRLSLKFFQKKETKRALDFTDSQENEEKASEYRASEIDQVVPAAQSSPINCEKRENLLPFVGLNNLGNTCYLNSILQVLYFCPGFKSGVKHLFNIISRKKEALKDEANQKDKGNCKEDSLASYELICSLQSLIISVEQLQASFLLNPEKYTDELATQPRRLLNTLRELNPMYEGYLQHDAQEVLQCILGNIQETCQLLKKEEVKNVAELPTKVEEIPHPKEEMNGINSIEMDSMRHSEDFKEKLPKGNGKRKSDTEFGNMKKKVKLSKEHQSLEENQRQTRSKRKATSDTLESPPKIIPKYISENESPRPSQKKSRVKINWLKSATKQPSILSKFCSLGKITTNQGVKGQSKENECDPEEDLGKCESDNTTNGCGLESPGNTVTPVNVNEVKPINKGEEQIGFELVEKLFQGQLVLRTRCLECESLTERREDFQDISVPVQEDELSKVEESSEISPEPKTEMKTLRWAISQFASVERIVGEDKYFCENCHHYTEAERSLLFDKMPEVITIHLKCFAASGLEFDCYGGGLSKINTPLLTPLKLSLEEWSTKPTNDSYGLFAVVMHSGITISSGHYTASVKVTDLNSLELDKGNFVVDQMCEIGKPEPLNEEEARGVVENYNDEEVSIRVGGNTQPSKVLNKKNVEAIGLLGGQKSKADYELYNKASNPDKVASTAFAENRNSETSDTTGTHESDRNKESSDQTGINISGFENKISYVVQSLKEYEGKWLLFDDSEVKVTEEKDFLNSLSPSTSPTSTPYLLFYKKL

In the case of `CN1CCN(c2ncnc3ccc(-c4ccccc4C#N)cc23)CC1`, the Potency in assay [1] was > 11.4 µM (inactive); in assay [3] it was 3.16 µM (active); in assay [6], > 46 µM (inactive). The activity change, negative = inhibition is 15.1% (inactive) in [2], -9.23% (inactive) in assay [4] and 3.92% (inactive) in assay [11]. The activity, negative = inhibition in [5] was 19.8% (inactive). Besides, the call in [7], in assay [9] and in [10] was inactive. Besides, the Potency result in assay [8], in [12] and in [13] was “inactive” each time. Further, the max response in [11] (setting [20]) is -20.1%; in assay [11] (setting [21]) it was -16%.
`COc1ccc(CNc2ncnc3ccc(-c4ccccc4CN(C)C)cc23)c(OC)c1`: the results for the activity change, negative = inhibition in [2], in assay [15] and in assay [11] were 7.23% (inactive), 2.97% [at 2.29 µM] (inactive) and 3.46% (inactive), respectively. For the same compound, the Potency was 31.6 µM (active) in assay [3]; > 46 µM (inactive) in [14]; > 46 µM (inactive) in assay [6]; 7.94 µM (active) in [16]; 1.26 µM (active) in assay [17]; 7.94 µM (active) in assay [13]. The activity, negative = inhibition in assay [5] is -15.7% (inactive). Moreover, the outcome in [7], in assay [9] and in assay [10] was inactive. For the same compound, the Potency entry in [8], in [18] and in assay [12] was “inactive” throughout. For the same compound, the max response was 4.91% in assay [11] (setting [20]), 8.13% in assay [11] (setting [21]) and 6.24% (inactive) in assay [19].

The record behind these values is PubChem BioAssay (NCATS).
